Test [1] can be described thus: compounds altering viability of human ES cells (AID 493140).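 Note: cells exposed to compounds for four days before counting.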 The settings on record: human embryonic stem cell survival screen; stronger effect = higher value.
Test [2] is described as follows: compounds altering Cy5-DNA-NS3h complex signal – biochemical, LOPAC1280, artefact control for HCV NS3 helicase inhibitor project (AID 687037). The settings on record: Cy5-DNA-NS3h complex fluorescence interference counterscreen.
Test [3] can be described thus: stimulators of insulin release from INS-1E, primary screen, cell-based, 5 mM glucose, NPC library (AID 1117329;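 active = compound raises insulin release from rat beta cells at 5 mM glucose, no numeric limit stated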). The settings on record: rat INS-1E insulin secretion, at 10 µM, stronger effect = higher value.
A short description of test [4]: growth inhibition of GSK3B-pretreated HCT116 cells – cell-based, CellTiter-Glo, 0.2 to 20 µM (AID 1117336;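 active = compounds lowering colon cancer cell viability after pretreatment blocking the GSK3B kinase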). Conditions: HCT116 viability after GSK3B inhibitor, at 20 µM, stronger effect = higher value. A general note: Cellular ATP, detected with luciferase, serves as a proxy for viable cell number.
A short description of test [5]: inhibition of endothelial tube formation, primary screen, imaging, VEGF stimulated, CD31 staining, tube area, NPC library (AID 1117340;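 active = compound that reduces growth-factor-driven endothelial tube area in a mixed cell culture, no cutoff stated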). The settings on record: VEGF-stimulated ADSC/ECFC co-culture, at 10 µM, stronger effect = higher value.
The nature of test [6]: GLP1 release stimulators, primary, NCI-H716, NPC library (AID 1117341;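 active = compound raises GLP1 secretion from the human gut endocrine cells, with no numeric limit stated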). The settings on record: NCI-H716 cells, at 10 µM, stronger effect = higher value.
The nature of test [7]: HCT116 colon cancer cell growth inhibition, primary screen, CellTiter-Glo luminescence, NPC library (AID 1117342;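 active = compounds that lower survival of HCT116 colon cancer cells in the luminescence readout, no numeric limit stated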). The settings on record: at 20 µM (top of the series).
A short description of test [8]: reduced SW480 viability measured with CellTiter-Glo, NPC library, primary (AID 1117343;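 active = compounds that lower viability of the colon cancer cells in the luminescence readout, with no numeric limit stated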). Conditions: CellTiter-Glo luminescence; at 20 µM (top of the series) unless noted.
A short description of test [9]: NPC library primary testing for decreased DLD-1 cell viability via CellTiter-Glo (AID 1117346;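 active = compounds that lower survival of DLD-1 colon cancer cells in the luminescence readout, no cutoff given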). Conditions: DLD-1 viability, CellTiter-Glo luminescence; at 20 µM (top of the series).
Test [10] concerns the target 6-phosphogluconate dehydrogenase, decarboxylating (Homo sapiens) (UniProt P52209). Nature of the test: inhibition of human phosphogluconate dehydrogenase – biochemical, recombinant enzyme, NADPH absorbance, primary screen (AID 1159550;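 active = at least 20% inhibition of 6-phosphogluconate dehydrogenase activity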). The settings on record: recombinant 6PGD, NADPH absorbance 341 nm; at 10 µM; stronger effect = higher value.
Test [11] in a line: modulation of C. elegans fzo-1 (AID 1259413).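 Note: fzo-1 mutant C. elegans worms in liquid wells.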 Conditions: C. elegans fzo-1 modulator screen, mean read-out; stronger effect = higher value.
Test [12] can be described thus: EMT-state selective cytotoxicity in co-culture – imaging, PC-3E GFP, TEM4-18 mCherry, primary screen (AID 1345086;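 active = compounds killing one labelled cell type while sparing the other, by normalised counts and ratio limits, not self-fluorescent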;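 for all read-outs here: cells exposed to compound for 72 h before imaging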;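 for red/green cell ratio (normalised): normalised mesenchymal count divided by normalised epithelial count so high means epithelial killing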). The settings on record: PC-3E GFP / TEM4-18 mCherry co-culture, imaging cell counts, at 1 µM; for red/green cell ratio (normalised): actives lie on both sides, counts scaled to control wells, 1 = unselective.
Test [13] is described as follows: blockers of cellular phospholipid synthesis – cell-based, LOPAC library, screen 4, primary screen (AID 1347384). Conditions: animal cells, phospholipid biosynthesis inhibition screen; at 10 µM.
A short description of test [14]: MELAS cybrid and Rieske KO viability enhancers – cell-based, MELAS cybrids, Rieske KO mouse fibroblasts, CellTiter-Glo, primary screen (AID 1508586;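 active = mean z-score across replicates of 1.96 or higher in either the MELAS or the Rieske mutant cell line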;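 note: z relative to plate mean and SD of compound and empty wells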). Conditions: low glucose.
Test [15] concerns the target NAD(+) hydrolase SARM1 (Homo sapiens) (UniProt Q6SZW1). Nature of the test: blocking NAD cleavage by SARM1 SAM-TIR – cell lysate, NAD-Glo luminescence (AID 1508614;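 active = compound whose remaining NAD level is above about 45 nM, limit read from the data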;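 note: higher remaining NAD means stronger inhibition of SARM1 NADase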). The settings on record: SAM-TIR HEK293T lysate NADase, at 1 µM, stronger effect = higher value.
For test [16], the target named is Mitogen-activated protein kinase 7 (Homo sapiens) (UniProt Q13164). Nature of the test: Gal4-ERK5 driven luciferase induction – cell-based, HTS, primary screen (AID 1508626;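 active = luciferase signal above three times the same-plate solvent-only control wells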;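 note: luciferase driven by Gal4-ERK5 fusion binding five Gal4 sites before minimal TATA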). Conditions: HeLa Gal4-ERK5 transactivation, 18 h, at 5 µM, stronger effect = higher value.
The nature of test [17]: galactose survival enhancers in mitochondrial complex I cybrids – cell-based, galactose medium, ATP luminescence, primary screen (AID 1645843;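 active = z-score of at least 1.8 in each of two replicates, scored against plate mean and spread of sample wells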;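 note: positive z means more ATP and so rescue of galactose-driven cybrid death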). The settings on record: complex I mutant cybrid cells, 72 h, stronger effect = higher value.
Test [18] can be described thus: Wnt pathway potentiators raising nuclear beta-catenin – imaging, WNT3A-conditioned medium, mouse C2C12, NPC library, primary screen (AID 1117326; in the data active = nuclear beta-catenin stimulation mostly above about 4.2%, no sharp cut-off; inactive = mostly below about 10%). The settings on record: stronger effect = higher value.
A short description of test [19]: viability loss with induced miR-34 in A549 – imaging, A549 dox-inducible miR-34, nuclei and caspase counts, primary screen (AID 1347080;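 active = compounds whose cell count with miR-34 switched on is under 0.7 times the count with it off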). The settings on record: A549 miR-34 inducible, Hoechst nuclei count, 48 h.
[20] abbreviates: measured here: epithelial PC-3E GFP cell survival.
The mark [21] stands for this setting: measured here: mesenchymal TEM4-18 mCherry cell survival.
Setting [22] is: stronger effect = lower value, cell number ratio, induced over uninduced.
Setting [23] is: measured here: relative caspase fold change +Dox/-Dox.
Setting [24] is: measured here: total cells with miR-34 induction, stronger effect = lower value.
The mark [25] stands for this setting: measured here: total cells without miR-34 induction.

What is called inhibition is the change of the read-out against control, counted positive when it falls.

Molecules are shown by their SMILES. Values joined by “and” are separate entries in the source; they are usually repeats but may differ in a detail not shown here. Equal entries are not always repeated. Active and inactive are the calls of the source. Unless noted, the rule behind the calls is not given here.

Mitogen-activated protein kinase 7 (Homo sapiens), sequence (Q13164 whole entry, looked up, the tested form may be a part): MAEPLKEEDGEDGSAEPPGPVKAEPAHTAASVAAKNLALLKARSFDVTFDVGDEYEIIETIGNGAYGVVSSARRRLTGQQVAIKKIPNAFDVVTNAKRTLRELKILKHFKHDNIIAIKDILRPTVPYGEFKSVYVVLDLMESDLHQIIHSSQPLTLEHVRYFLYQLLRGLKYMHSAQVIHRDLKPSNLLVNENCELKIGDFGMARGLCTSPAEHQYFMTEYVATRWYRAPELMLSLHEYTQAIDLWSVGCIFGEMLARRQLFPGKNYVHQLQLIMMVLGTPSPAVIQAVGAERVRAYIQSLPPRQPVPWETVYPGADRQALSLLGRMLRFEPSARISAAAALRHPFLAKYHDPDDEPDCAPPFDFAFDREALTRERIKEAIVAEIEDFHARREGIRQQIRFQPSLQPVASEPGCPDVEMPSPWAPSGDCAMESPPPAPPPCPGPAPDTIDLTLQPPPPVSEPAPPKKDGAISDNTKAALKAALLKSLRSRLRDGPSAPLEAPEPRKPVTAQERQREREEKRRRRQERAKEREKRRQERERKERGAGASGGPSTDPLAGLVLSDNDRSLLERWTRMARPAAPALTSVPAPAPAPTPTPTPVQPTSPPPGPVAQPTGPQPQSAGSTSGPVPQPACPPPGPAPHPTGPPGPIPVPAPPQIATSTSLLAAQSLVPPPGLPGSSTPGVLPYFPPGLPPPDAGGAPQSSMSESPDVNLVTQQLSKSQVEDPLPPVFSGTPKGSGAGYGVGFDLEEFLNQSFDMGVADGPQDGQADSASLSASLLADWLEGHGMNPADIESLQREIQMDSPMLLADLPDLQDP
NAD(+) hydrolase SARM1 (Homo sapiens), sequence (Q6SZW1 whole entry, looked up, the tested form may be a part): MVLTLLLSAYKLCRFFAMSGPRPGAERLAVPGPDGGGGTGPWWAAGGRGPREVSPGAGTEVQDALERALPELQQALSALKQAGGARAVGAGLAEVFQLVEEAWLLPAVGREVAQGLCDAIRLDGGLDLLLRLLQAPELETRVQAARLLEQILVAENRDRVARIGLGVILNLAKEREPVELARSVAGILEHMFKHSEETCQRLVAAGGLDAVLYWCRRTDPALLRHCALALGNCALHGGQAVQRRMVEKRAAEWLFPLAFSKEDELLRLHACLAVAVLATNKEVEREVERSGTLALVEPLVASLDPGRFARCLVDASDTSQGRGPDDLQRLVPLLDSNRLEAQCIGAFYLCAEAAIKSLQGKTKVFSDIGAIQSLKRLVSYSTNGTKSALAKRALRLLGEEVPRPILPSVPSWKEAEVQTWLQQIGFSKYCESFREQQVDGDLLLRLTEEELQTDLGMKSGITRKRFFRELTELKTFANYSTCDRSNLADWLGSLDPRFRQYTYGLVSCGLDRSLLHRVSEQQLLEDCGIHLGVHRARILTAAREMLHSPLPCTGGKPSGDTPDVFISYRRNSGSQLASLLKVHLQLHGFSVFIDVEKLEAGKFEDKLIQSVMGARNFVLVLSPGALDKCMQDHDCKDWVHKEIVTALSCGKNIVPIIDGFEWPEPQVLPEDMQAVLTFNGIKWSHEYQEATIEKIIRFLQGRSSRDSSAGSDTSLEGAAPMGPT
6-phosphogluconate dehydrogenase, decarboxylating (Homo sapiens), sequence (P52209 whole entry, looked up): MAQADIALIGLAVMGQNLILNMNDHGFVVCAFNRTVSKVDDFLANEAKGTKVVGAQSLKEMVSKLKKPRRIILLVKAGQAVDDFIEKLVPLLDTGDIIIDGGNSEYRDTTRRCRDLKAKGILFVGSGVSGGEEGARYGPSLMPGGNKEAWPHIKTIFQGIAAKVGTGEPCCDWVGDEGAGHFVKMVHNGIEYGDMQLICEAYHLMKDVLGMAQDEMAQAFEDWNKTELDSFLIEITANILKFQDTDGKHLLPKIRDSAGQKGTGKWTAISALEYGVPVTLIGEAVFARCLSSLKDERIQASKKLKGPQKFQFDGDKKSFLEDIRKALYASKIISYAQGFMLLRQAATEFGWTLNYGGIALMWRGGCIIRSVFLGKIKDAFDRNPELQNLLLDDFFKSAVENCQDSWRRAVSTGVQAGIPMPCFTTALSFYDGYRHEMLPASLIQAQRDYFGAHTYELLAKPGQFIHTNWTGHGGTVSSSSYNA

Consider `COC(=O)C1=C(C)NC(C)=C(C(=O)OCCN(C)Cc2ccccc2)C1c1cccc([N+](=O)[O-])c1` (stereo not given), for which, in test [1], the survival was 2.33 (inactive). Besides, in test [2], the fluorescence ratio (interference) was 1 (inactive). Also, in [3], the insulin secretion stimulation was 2.9% (inactive). Also, the viability decrease in test [4] is 91.4% (active). Further, in test [5], the tube area decrease is 14.2% (inactive). Further, the GLP1 secretion stimulation in test [6] is -2.4% (inactive). In addition, the inhibition of viability in [7] is 104% (active). The viability decrease (inhibition) is 126% (active) in test [8] and 84.9% (active) in [9]. Besides, the inhibition in [10] is -13.8% (inactive). The mean signal in test [11] is 246 (inactive). For the same molecule, the red/green cell ratio (normalised) in test [12] is 0.81 (inactive). In addition, the results for the normalised cell number in test [12] (setting [20]) and in [12] (setting [21]) were 1.09 and 0.89, respectively. The molecule was classed as inactive in test [13]. Moreover, the z-score in test [14] (MELAS cybrid survival, CellTiter-Glo 48 h, stronger effect = higher value) was -0.48 (inactive) and -0.0308 (inactive) and 0.219 (inactive); in test [14] (Rieske KO mouse fibroblast survival, CellTiter-Glo 72 h), -0.154 and -0.712 and 0.12; in test [17], -1.29 (inactive) and -1.5 (inactive) and 0.665 (inactive). Besides, in test [15], the remaining NAD was 10 nM (inactive). Also, the luciferase signal in test [16] was 48 AU (inactive).

In the case of `O=C(O)C1CCC1`, the nuclear beta-catenin stimulation in test [18] (at 10 µM) was -0.9% (inactive); in test [18] (stimulation, at 2 µM), 6.2%. In addition, the viability decrease in test [4] is -0.7% (inactive). Also, the inhibition of viability in test [7] was 13.6% (inactive). Further, the viability decrease (inhibition) in test [8] was 1.4% (inactive); in [9] it was 6.3% (inactive).

Take `COCCCOc1ccnc(CS(=O)c2nc3ccccc3[nH]2)c1C` (stereo not given): the nuclear beta-catenin stimulation in test [18] (at 10 µM) is 0% (inactive); in test [18] (stimulation, at 2 µM) it was 9.8%. Also, the viability decrease in [4] was 32.7% (inactive). Besides, in test [7], the inhibition of viability was 20.2% (inactive). Also, the figures for the viability decrease (inhibition) in [8] and in test [9] were 4.6% (inactive) and -10.8% (inactive), respectively. In addition, the mean signal in test [11] is 232 (inactive). For the same molecule, the red/green cell ratio (normalised) in test [12] is 0.79 (inactive). Further, the normalised cell number in [12] (setting [20]) was 1.16; in test [12] (setting [21]), 0.91. For the same molecule, the fold change in test [19] (setting [22]) is 0.932 (inactive) and 0.863 (inactive); in test [19] (setting [23]), 1.16 and 3.79. In addition, the cell count in test [19] (setting [24]) is 9170 and 10700; in [19] (setting [25]), 9840 and 12400. Besides, the remaining NAD in test [15] is 10 nM (inactive). The luciferase signal in test [16] was 200 AU (inactive). The z-score in [17] was -0.225 (inactive).

On to `CN1C(=O)CC[C@H]1c1cccnc1`, for which, in [1], the survival was 19.8 (inactive). Moreover, the fluorescence ratio (interference) in [2] was 1 (inactive). Besides, the nuclear beta-catenin stimulation in test [18] (at 10 µM) is -1.4% (inactive); in [18] (stimulation, at 2 µM), 5.5%. Besides, the viability decrease in [4] was 22.7% (inactive). Besides, in test [7], the inhibition of viability is 12.8% (inactive). The figures for the viability decrease (inhibition) in [8] and in test [9] were -3% (inactive) and 14.2% (inactive), respectively. Moreover, the inhibition in test [10] is 7.9% (inactive). In test [11], the mean signal is 242 (inactive). In addition, the red/green cell ratio (normalised) in [12] is 1.08 (inactive). In addition, the values for the normalised cell number in [12] (setting [20]) and in test [12] (setting [21]) were 1.13 and 1.23, respectively. The fold change in [19] (setting [22]) was 1 (inactive) and 0.929 (inactive) and 0.864 (inactive); in test [19] (setting [23]) it was 1.81 and 1.06 and 0.497. For the same molecule, the cell count in test [19] (setting [24]) was 10100 and 7880 and 10300; in test [19] (setting [25]), 10100 and 8480 and 11900. For the same molecule, the result in test [13] was inactive. For the same molecule, the remaining NAD in test [15] is 22 nM (inactive). The luciferase signal in test [16] is 64 AU (inactive). In [17], the z-score was 0.48 (inactive).

Take `COc1ccccc1N1CCN(CCCCNC(=O)c2ccc(-c3ccc(C(C)=O)cc3)cc2)CC1`: the nuclear beta-catenin stimulation was 9.8% (inactive) in test [18] (at 10 µM) and 9.2% in [18] (stimulation, at 2 µM). In [4], the viability decrease is 55.6% (active). In addition, the inhibition of viability in test [7] was 51.4% (active). The viability decrease (inhibition) in test [8] is 69.7% (active); in test [9], 13.8% (inactive). Moreover, the fold change in test [19] (setting [22]) is 0.929 (inactive); in test [19] (setting [23]), 0.93. Also, the results for the cell count in test [19] (setting [24]) and in test [19] (setting [25]) were 8920 and 9600, respectively. Also, in test [17], the z-score is -0.635 (inactive).

(Values after PubChem BioAssay.)
